We go through 18 compounds from the supplement of paper PMC3842684.

Each structure is given as a SMILES string.

The subject of the assay is P. falciparum NF54-pfs16-GFP early (I-III) stage gametocytes. Description: relative % inhibition of viable gametocyte number; higher = more gametocytocidal. The note with it: 5 µM; stage: early (I-III) gametocyte; incubation 72 h. The method, boiled down: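 Relative inhibition was normalised to in-plate vehicle and positive-control wells, with viable gametocytes defined on confocal images as elongated GFP objects whose MitoTracker Red signal exceeded a cut-off. NF54 pfs16-GFP gametocytes, magnet-isolated at early (I/IIa, day 2) or late (day 8) stage, were plated at 10% parasitaemia, 0.1% haematocrit with compound at 5 or 0.5 µM. Plates were incubated 72 h at 37°C, 5% CO2, 5% O2, then stained overnight.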
For `COc1ccc(C2Sc3ccccc3N=C3C2=C(O)c2ccccc23)cc1` (stereo not drawn), the relative % inhibition is 20.4%.

As to `COc1ccccc1CNC(=O)C1c2ccccc2C(=O)N(CC(C)C)C1c1cccs1` (stereo not drawn), the relative % inhibition is 31.9%. As to `CCC(C)NCC(O)(c1ccc(Cl)cc1)c1ccc(Cl)cc1` (stereo not drawn), the relative % inhibition is 102%.

With `CC(C)(C)c1ccc(C(=O)Nc2c3c(nn2-c2cccc(Cl)c2)CSC3)cc1`, the relative % inhibition stood at 10.5%. Then `COc1ccc(-c2c(C)nn3c(N)c(C#N)cnc23)cc1OC`, with 22.9%; and `COc1ccc(CCNC(=O)c2cc(S(=O)(=O)N3CC(C)CC(C)C3)ccc2Sc2ccc(F)cc2)cc1OC` (stereo not drawn), with -11.3%; and `COc1ccc(N2CCN(C(CNC(=O)CC(C)(C)C)c3ccc4c(c3)OCO4)CC2)cc1` (stereo not drawn), with 24.4%. In the case of `CCCCc1c(CCC)c(=N)c2ccccc2n1C`, the relative % inhibition is -5.38%. On to `Cc1cc(Nc2cccc(F)c2)nc(NCc2ccccc2)n1`, for which the relative % inhibition came out at 72.2%. Take `Cc1ccnc(NC(c2cccc(OCc3ccccc3)c2)c2ccc3cccnc3c2O)c1` (stereo not drawn): the relative % inhibition was found to be 96.4%. Turning to `CCN(CC)c1cc(C)c2cc(NC(=O)c3cccc(OC)c3)ccc2n1`, the relative % inhibition was 16.1%. Then `CC(C)=CCN1CCC(C(=O)Nc2ccc(-c3nc4ccccc4[nH]3)cc2)CC1`, with 74.1%; and `Oc1c(CN2CCN(c3ccccc3F)CC2)cc(Br)c2cccnc12`, with 89.8%.

Regarding `COc1ccc2c(c1)OC(O)(C(F)(F)C(F)(F)F)CC2=O` (stereo not drawn), the relative % inhibition is -4.42%. Consider `COc1ccc(Nc2cc(C)nc(NCc3ccccc3)n2)cc1`, for which the relative % inhibition was found to be 26.6%.

Turning to `COc1cccc(Nc2nc(N)c3ccccc3n2)c1`, the relative % inhibition was -5.49%. For the compound `CCCCCn1c(=N)n(CC(O)COc2cccc(C)c2)c2ccccc21` (stereo not drawn), the relative % inhibition turned out to be 74.5%. Then `CCOc1ccc2nc(C)cc(Nc3ccc(Br)cc3)c2c1`, with 58.5%.
